Measurements as given in publication PMC7819943, “Rice protein-binding microarrays: a tool to detect cis-acting elements near promoter regions in rice”.
The full ranking holds about 39,000 sequences; the median of “fluorescence intensity (a.u.)” is about 4,300, and the highest 2% start at about 39,000. The sample as a whole holds a higher share of the highest values than the screen did.

target: T1, OsSMF1 (Oryza sativa, UniProt Q6ZLB0 1-436); assay: protein-binding microarray (RPBM); PBS, 2% BSA, 51.3 ng/ul salmon testes DNA, 50 uM zinc acetate, 200 nM TF, 25 C, 1 h; high values mean tight binding; conditions: protein: recombinant; tags: N-terminal polyhistidine and DsRed monomer fusion (pET32a); chain copies: 2; label: CyDye5-dUTP incorporated in the synthesized complementary strand; 3' TTTTT single-stranded linker to array surface; dsDNA, one strand shown
T1 sequence: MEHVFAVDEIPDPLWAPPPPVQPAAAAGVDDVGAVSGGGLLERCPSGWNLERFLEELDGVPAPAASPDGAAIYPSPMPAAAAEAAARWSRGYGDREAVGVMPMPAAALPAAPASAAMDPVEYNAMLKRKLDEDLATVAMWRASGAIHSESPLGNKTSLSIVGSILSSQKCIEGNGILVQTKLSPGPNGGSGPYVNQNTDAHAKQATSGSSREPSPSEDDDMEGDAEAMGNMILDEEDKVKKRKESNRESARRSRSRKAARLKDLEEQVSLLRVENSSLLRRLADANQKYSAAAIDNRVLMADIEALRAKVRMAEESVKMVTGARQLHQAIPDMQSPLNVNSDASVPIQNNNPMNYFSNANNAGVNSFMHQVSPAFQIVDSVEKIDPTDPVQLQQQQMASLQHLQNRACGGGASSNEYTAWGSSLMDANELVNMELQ
In short: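 The binding signal for each feature is its fluorescence intensity in arbitrary units. An Axon 4000B scanner was used to read a custom Agilent array that had been made double-stranded with Cy5-dUTP primer extension, blocked with 2% BSA, incubated at 25 °C for 1 h with 200 nM protein in PBS, 2% BSA, salmon testes DNA and 50 µM zinc acetate, and washed. The protein was an N-terminal polyhistidine–DsRed transcription factor fusion from E. coli BL21-CodonPlus, purified on Ni–NTA.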

Row | Sequence | binding signal
1 | CACTCTCCTCCTACACTGCATGCTGCTGCTGACGTGGCTCCGGAGTCACCTAGTGCAG | 24900 fluorescence intensity (a.u.)
2 | CCTGAGGAGGGAAGGGTCGATGTGGAGGAGCGGCGGCGACCGGAGTCACCTAGTGCAG | 3500 fluorescence intensity (a.u.)
3 | AGAAAACCTACACCCCGGGCTTCCGTTGCAACGTGACAACCGGAGTCACCTAGTGCAG | 13300 fluorescence intensity (a.u.)
4 | GGCGCCAGCCCCGGTGCCGGGGAGTGTGGCGGAGCGGGAGCGGAGTCACCTAGTGCAG | 3910 fluorescence intensity (a.u.)
5 | CGAGCCGCCTCCGCCACCGCCGCCTCCTTCCGACCAGCCGCGGAGTCACCTAGTGCAG | 3530 fluorescence intensity (a.u.)
6 | GTCCATATATCCGATGTGACACGCCAACACTTTTCGTATCCGGAGTCACCTAGTGCAG | 4090 fluorescence intensity (a.u.)
7 | GTCCATCGGATCGGGAGCGCGCGGCGAGGCAGGCGGGGTCCGGAGTCACCTAGTGCAG | 44300 fluorescence intensity (a.u.)
8 | TCCAATCAGACGACTATTCCTATGTTTTACAATTCTCTATCGGAGTCACCTAGTGCAG | 51200 fluorescence intensity (a.u.)
9 | TGTGGGGTCCACGTAATGCCACGTCAGCGCAACCTAGGAACGGAGTCACCTAGTGCAG | 37100 fluorescence intensity (a.u.)
10 | CGCGCGTGCGGTTCTTGTGTCCGAGGGTGGTGGTGTGTGGCGGAGTCACCTAGTGCAG | 3360 fluorescence intensity (a.u.)
11 | AATATTCTCTGTCTCGGTGTGGTGTCTCTCCTCTGACGGCCGGAGTCACCTAGTGCAG | 4810 fluorescence intensity (a.u.)
12 | ACGGTCACGGTCCGGCCGCTCTACACGTACGTAGTACGTGCGGAGTCACCTAGTGCAG | 25100 fluorescence intensity (a.u.)
13 | CCGGGGTGTCAGAAATCCAGGCCCACCCGTCAGCGACGCGCGGAGTCACCTAGTGCAG | 4130 fluorescence intensity (a.u.)
14 | ATAATTTGGTGTTACAGTAAACATTTGCTAATAATGGATTCGGAGTCACCTAGTGCAG | 49500 fluorescence intensity (a.u.)
15 | TTGACCGCTTGACGCGGAGCTCCCCGCCGGCCTCCTCCCCCGGAGTCACCTAGTGCAG | 4540 fluorescence intensity (a.u.)
16 | TATGTACCTTTTCCACAGAACCCTCTACTGTGCCAGGTCACGGAGTCACCTAGTGCAG | 15600 fluorescence intensity (a.u.)
17 | CCCATGGCGTGCCACTCCGGCGGTCCGGCCGCCACGTCAGCGGAGTCACCTAGTGCAG | 38500 fluorescence intensity (a.u.)
18 | GCTGAGCTGAGCTGATATGATCAACACAGTGCAGACTTGGCGGAGTCACCTAGTGCAG | 3710 fluorescence intensity (a.u.)
19 | CCGAGAGAAAGAGAGCAAGAGAGAGAGACGGGCTCAAGAGCGGAGTCACCTAGTGCAG | 4560 fluorescence intensity (a.u.)
20 | GGGTGATTGAATCCTTGTCATCTAGTGTAAGGCATCTTTCCGGAGTCACCTAGTGCAG | 4510 fluorescence intensity (a.u.)
21 | TTGAATGGTGATGTAACTTGCATGGTTCTACACTTGATGACGGAGTCACCTAGTGCAG | 3610 fluorescence intensity (a.u.)
22 | TCCACCTGGGTTCAAATCCTAGATTTGACACGGGTGCTCGCGGAGTCACCTAGTGCAG | 4830 fluorescence intensity (a.u.)
23 | AGAGGGGCAGAGAGAGAGAGTGAGTGAGAAAGAGATCAAGCGGAGTCACCTAGTGCAG | 56600 fluorescence intensity (a.u.)

Row | Sequence | binding signal
24 | GGAGGGTGGGGTAGGAGAGGATGCGGCGGGCGCCATGGCTCGGAGTCACCTAGTGCAG | 3450 fluorescence intensity (a.u.)
25 | TCACATCCGAGCTGAGCTCCTGACACAGTGACACTACTGGCGGAGTCACCTAGTGCAG | 4310 fluorescence intensity (a.u.)
26 | ACTTTCACAAAACTATACACATATCACTTTTCAATAAATACGGAGTCACCTAGTGCAG | 19900 fluorescence intensity (a.u.)
27 | CACACATTCGCACCGCCGACGCCGAACAGAACAACAACAACGGAGTCACCTAGTGCAG | 64700 fluorescence intensity (a.u.)
28 | AAGAATTAAAGAAGCCTTTATAAGAAGAGAAGGCCAAGCTCGGAGTCACCTAGTGCAG | 60800 fluorescence intensity (a.u.)
29 | ACGCAGTCACGCAGACCACAGGGCGATGCAGCGGACCGACCGGAGTCACCTAGTGCAG | 40900 fluorescence intensity (a.u.)
30 | TGGTAACTAAACTGCCATGTCAGGGACAGATCGACCAGTGCGGAGTCACCTAGTGCAG | 5160 fluorescence intensity (a.u.)
31 | GAGGGCGGTTTTGCTGATGTGGCGTTGACGTGGCGATGTTCGGAGTCACCTAGTGCAG | 27700 fluorescence intensity (a.u.)
32 | ACCCGCGCGCCGGCCGCGTCATCGACGACATCGTGCGTACCGGAGTCACCTAGTGCAG | 3920 fluorescence intensity (a.u.)
33 | CACCCACGAGCACACCCGTACCAGGGGACGAGGAGGTGGACGGAGTCACCTAGTGCAG | 38300 fluorescence intensity (a.u.)
34 | CCGCCGTGAAGCACACCACCACCAACCCCATCGCTCCCTCCGGAGTCACCTAGTGCAG | 64500 fluorescence intensity (a.u.)
35 | GCTCCTCGCGCTGCTCATCATCCTCCCCTCCACGCCGCCGCGGAGTCACCTAGTGCAG | 4730 fluorescence intensity (a.u.)
36 | TTCAGGATGAATGGTACGTAACATGATAGGACACTATTCACGGAGTCACCTAGTGCAG | 48700 fluorescence intensity (a.u.)
37 | GAGAGATCGTACACGAGTCATTTCAACTCGGACAATTTGCCGGAGTCACCTAGTGCAG | 3180 fluorescence intensity (a.u.)
38 | TGAAATGCTATGTTGGTCCAGACTTCCGCTACGAAGGAGACGGAGTCACCTAGTGCAG | 65100 fluorescence intensity (a.u.)
39 | AATCAATCCATTAATATTTAACATGATCAGGCATTAGTCGCGGAGTCACCTAGTGCAG | 3580 fluorescence intensity (a.u.)
40 | AAAGTCAATATAGGAATACAATTTAGAAGTAACTTAAATTCGGAGTCACCTAGTGCAG | 25600 fluorescence intensity (a.u.)
41 | AGTCTCAGATCTACTTGCGGCGGCGAAGGCTCGGGAGGGGCGGAGTCACCTAGTGCAG | 3530 fluorescence intensity (a.u.)
42 | CCCTAGCCCTCGCCCTGGTCCGTCCGGCGTGGCGCGCGCTCGGAGTCACCTAGTGCAG | 5150 fluorescence intensity (a.u.)
43 | CAGAGGCAAACGTACGTGGAGGCAGGAGGAGTGGTCACCGCGGAGTCACCTAGTGCAG | 4440 fluorescence intensity (a.u.)
44 | CTAAAACTCAACATATAAACATGCCACCTCATCATCTATACGGAGTCACCTAGTGCAG | 7400 fluorescence intensity (a.u.)
45 | AAACCCGGAGAGAGTGGTGTTCGTGGACGTCACCCCATTTCGGAGTCACCTAGTGCAG | 4440 fluorescence intensity (a.u.)
46 | CATTCCCCTCTCCCCAATTTACCATACACACATGGATGTACGGAGTCACCTAGTGCAG | 3640 fluorescence intensity (a.u.)
